From PubChem BioAssay
Shown are actives, neighbours in structure and some others; about 1.8% of the full set was active somewhere.
IL1B NFkB inh = blocks IL-1B driven NFkB nuclear translocation in HUVEC cells; inhibition, % at 2 µM; 0.43% of 94,000 active; HUVEC IL-1B NFkB p65 nuclear translocation imaging; AID 796;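 active = inhibition above about 30% together with a positive call from visual inspection of the well image, limit read from the data; inconclusive = inhibition above a set limit but visual check negative; inactive = inhibition not above a set limit, visual check negative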;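 also: nuclear over cytoplasmic p65 intensity ratio measured by imaging; 0% = IL-1B stimulated DMSO wells and 100% = unstimulated DMSO wells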
HUVEC tox TNFa = toxic to HUVEC cells under TNF alpha stimulation | HUVEC TNFalpha-stimulated, Hoechst cell count, imaging | cell count reduction, % at 2 µM | 0.17% of 93,000 active;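 active = cell count reduction exceeding the screen mean by over 5 SD, scaled to untreated wells per plate, cut at about 78% in these data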;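 also: cells counted after 24 h of TNF alpha exposure following the 1 h pretreatment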
IL1B cytotox = toxic to HUVEC cells under IL-1B stimulation; cell count reduction, % at 2 µM; AID 845; 0.41% of 94,000 active; HUVEC cell count loss, Hoechst imaging, IL-1B stimulated;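 active = cell count reduction more than 3 SD above the screen-wide mean, cut at about 70% in these data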;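 also: normalized per plate to untreated control cells as the no-loss baseline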
E-sel TNF inh = TNF alpha driven E-selectin expression inhibition. HUVEC TNFa-induced E-selectin immunofluorescence, high content. inhibition, % at 2 µM. 0.71% of 120,000 active. AID 1246;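 active = inhibition above the batch mean plus 3 SD, and confirmed as a hit on visual image review, cut at about 43% in these data; inconclusive = passes the inhibition cutoff but fails visual image review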;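 also: 0% = TNF-stimulated DMSO wells and 100% = unstimulated control wells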
IL1B NFkB pot = enhances IL-1B driven NFkB nuclear translocation | HUVEC IL-1B NFkB p65 nuclear translocation imaging | activation, % at 2 µM | 0.3% of 94,000 active | AID 819;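 active = activation above 40%, about the mean plus 3 SD, also judged a hit on visual image review; inconclusive = activation above 40% but not a hit on visual review; inactive = activation not above 40% and no visual hit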;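 also: percent activation is computed from the nuclear over cytoplasmic p65 intensity ratio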
VCAM1 TNFa inh = reduces TNF alpha induced VCAM1 expression in HUVEC | HUVEC TNFa-induced VCAM-1 immunofluorescence, high-content imaging | inhibition, % at 2 µM | 0.48% of 95,000 active;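 active = inhibition above the batch mean plus 3 SD, with images confirmed as a hit by eye, cut at about 37% in these data; inconclusive = inhibition above that limit but hit not confirmed in images; inactive = inhibition not above that limit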;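 also: 0% = TNF-stimulated DMSO wells and 100% = unstimulated control wells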
Numbers without * were called inactive; ? = inconclusive; / = no result given.

SMILES	IL1B NFkB inh	HUVEC tox TNFa	IL1B cytotox	E-sel TNF inh	IL1B NFkB pot	VCAM1 TNFa inh
Cc1cc(C(=O)NCCCN2CC(C)CC(C)C2)n(-c2ccccc2)n1 (centres undefined)	6	32	-3	/	-6	-3
COc1cccc(=O)c2c(C)n(-c3cc(C)cc(C)c3)c(C)c12	6	-27	19	67*	-6	-19
O=C(Nc1ccc2nc(SCc3ccc(Cl)cc3)sc2c1)c1ccccc1C(=O)N1CCOCC1	-6	18	15	53*	6	26
COCc1cc(=O)[nH]c(Nc2nc3ccccc3o2)n1	12	-20	10	16	-12	6
O=C(c1cn(-c2ccccc2)nc1-c1ccncc1)N1CCCCC1	24	/	92*	-5	-24	-54
CCCC1=Nc2cc(C(=O)NCCCOC(C)C)ccc2Sc2ccccc21	-12	-5	-8	47	12	-6
CC12Cc3ccc4ccccc4c3C=C1C[N+](C)(C)C2 (centres undefined)	49*	3	-3	13	-49	-14
Cc1nn(C)cc1/C=N\NC(=O)c1ccc2c(c1)c(C)c(C)n2Cc1ccccc1	-25	-2	2	13	25	11
CC(C)(C)OC(=O)NCC(=O)N1CCC(C(=O)O)CC1	-2	-21	-17	69*	2	11
COc1ccc(C)cc1-n1nnnc1SCc1cn2ccsc2n1	-13	-20	6	/	13	13
CCn1nnnc1-c1ccc(OC)c(S(=O)(=O)Nc2ccc(C)c(C)c2)c1	-9	5	-7	13	9	8
Cc1ccc(SCC(=O)NC(=O)Nc2ccc3c(c2)OCCO3)cc1C	/	/	/	-22	/	/
CCOc1ccccc1N(CC(=O)N1CCCCCC1)S(C)(=O)=O	-10	-13	-23	-13	10	-5
Cc1ccc(NC(=O)CN(C)C(=O)/C=C/c2cccc(F)c2)cc1	/	/	/	-17	/	/
Cc1cc2oc(=O)cc(Cn3nnc(-c4ccc(Cl)cc4)n3)c2cc1C(C)C	/	/	/	10	/	/
COc1cc(/C=N/Nc2snc(SC)c2C#N)ccc1O	-7	-14	14	/	7	43*
CCOC(=O)c1sc(NC(=O)CSc2nc3c(c(=O)n2-c2ccc(C)cc2)SCC3)c(C(=O)OCC)c1C	/	/	/	32	/	/
C/C=C/C=N/Nc1nc(C)cc(=O)[nH]1	/	/	/	-2	/	/
O=C1C=C(NCc2ccco2)CC(c2ccc(Cl)cc2)C1 (centres undefined)	12	-35	86*	-15	-12	2
Cc1cccc(NC(=O)CN(c2ccc(F)cc2)S(C)(=O)=O)c1	/	/	/	-20	/	/
CCOC(=O)c1ccc2[nH]c3c(c2c1)CCCC3C(=O)OCC (centres undefined)	-6	-18	-17	-7	6	6
O=C(O)CCn1c2c(c3ccccc31)CCCC2	2	0	4	28	-2	14
COc1ccccc1NC(=O)C(C)NS(=O)(=O)c1ccccc1 (centres undefined)	8	-11	73*	1	-8	1
Cc1cc(NC(=O)CCC(=O)N(c2ccccc2)C(C(=O)NCC2CCCO2)c2cccnc2)no1 (centres undefined)	12	-16	-12	-32	-12	-6
CCOc1cc(/C=C2/C(=O)N(c3ccccc3)N=C2C)ccc1OC(=O)c1ccco1	-17	13	4	57	17	44*
SMILES	IL1B NFkB inh	HUVEC tox TNFa	IL1B cytotox	E-sel TNF inh	IL1B NFkB pot	VCAM1 TNFa inh
CCC(C(=O)OC)n1c(-c2ccccc2)nc2ccccc2c1=O (centres undefined)	/	/	/	64*	/	/
Cc1nc(C(F)(F)F)c(C(=O)N/N=C(\N)c2ccccn2)s1	/	/	/	10	/	/
C=CCn1c(SCc2c(C)noc2C)nc2ccccc2c1=O	-19	36	6	3	19	60*
O=C(NCCN1C(=O)CSC1=O)c1ccccc1	-7	-1	33	69*	7	-2
O=S(=O)(c1cccs1)N1CCN(CC(O)COc2cccc(Br)c2)CC1 (centres undefined)	6	55	3	-8	-6	94*
O=C(Nc1nnc(SCc2ccccc2)s1)c1cccc([N+](=O)[O-])c1	/	/	/	64*	/	/
COc1ccc(OC)c(S(=O)(=O)NC(N)=NCCc2ccccc2OC)c1	/	/	/	-11	/	/
O=S(=O)(c1ccc(Cl)c(Cl)c1)c1snnc1-c1ccccc1	-9	48	28	19	9	96*
COc1ccc(OC)c(NC(=O)Cc2nn(C)c(=O)c3ccccc23)c1	-13	11	12	-6	13	-12
O=C(NCCC1=CCCCC1)c1ccc(=O)oc1	4	-11	2	-8	-4	15
COc1cc(S(=O)(=O)NCc2ccccn2)c(OC)cc1Cl	-9	-12	-4	-7	9	28
CCN1CCN(S(=O)(=O)c2cccc([N+](=O)[O-])c2)CC1	-4	-4	19	11	4	4
Cc1ccc(/C=C2\SC(N)=NC2=O)s1	/	/	/	95*	/	/
Cc1cc(NC(=O)CSc2n[nH]c(N)n2)no1	/	/	/	67*	/	/
CCOC(=O)c1cc2c(=O)n3ccccc3nc2n(CCCOC)c1=NC(=O)c1cccnc1	-44	-28	0	25	44*	27
Cc1cc(OCC(=O)N(C)C)c2c(-c3ccccc3)cc(=O)oc2c1	11	-28	5	18	-11	4
Cc1nn(C)cc1CNCc1c(C(=O)N2CCCCC2)nc2c(C)cccn12	/	/	/	-20	/	/
O=C(O)c1c[nH]c2ccc(S(=O)(=O)N3CCOCC3)cc12	-14	-8	8	/	14	55*
CC1(C)C(=O)OC(c2cccs2)C(C)(C)C1=O (centres undefined)	0	-87	-32	10	0	16
COc1ccc2c(c1)C1(Nc3ccccc3-c3nc4ccccc4n31)C(=O)N2C (centres undefined)	7	-4	5	8	-7	-4
C[n+]1ccc(/C=C/c2ccc(Br)cc2)cc1	-18	18	-13	16	18	44*
COc1ccc(C)cc1S(=O)(=O)N(C)CC(=O)N1CCCCCC1	-25	-40	-1	-15	25	15
O=C(Nc1cc(S(=O)(=O)Nc2ccc(Cl)cc2)ccc1N1CCCCC1)c1ccc(F)cc1Cl	/	/	/	-26	/	/
Cc1cc(=O)c2ccc3ccccc3c2[nH]1	-9	-14	-37	21	9	18
